Key:
Test in all cases: PBM binding z-score (relative to random genomic background probes); higher = stronger binding; sequences stand for … in GC…GCGATTGACAGCGTAGAATGAAGG
[1] = tested on: FXR:RXRa (NR concentration 270 nM, RXRa partner concentration 90 nM)
In short: (§1)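 Probes were double-stranded and carried 34-nt variable regions with direct-repeat seeds, single-nucleotide variants, half-site ablations and random human genomic background sequences, printed on custom Agilent 4×180K protein-binding microarrays. Arrays were incubated 1 h with ligand-free nuclear receptor dimers in PBS pH 7.4, 2% milk, 0.02% Triton X-100, 1 mM DTT, 0.2 mg/mL BSA and 0.4 mg/ml salmon testes DNA. Antibodies against each partner (one per run) detected binding, and scanned fluorescence was regression-normalized. Binding z-scores use the random background probes as reference.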

[2] = tested on: LXRa:RXRa (NR concentration 270 nM, RXRa partner concentration 90 nM)
In short: as §1

[3] = tested on: LXRa homodimer (NR concentration 270 nM)
In short: as §1

[4] = tested on: LXRb:RXRa (NR concentration 270 nM, RXRa partner concentration 90 nM)
In short: as §1

[5] = tested on: LXRb homodimer (NR concentration 270 nM)
In short: as §1

[6] = tested on: PPARa:RXRa (NR concentration 270 nM, RXRa partner concentration 90 nM)
In short: as §1

[7] = tested on: PPARg:RXRa (NR concentration 180 nM, RXRa partner concentration 90 nM)
In short: as §1

[8] = tested on: PPARg:RXRa 270nM:90nM, anti-RXR (NR concentration 270 nM, RXRa partner concentration 90 nM)
In short: as §1

[9] = tested on: PPARg:RXRa 30nM:10nM, anti-RXR (NR concentration 30 nM, RXRa partner concentration 10 nM)
In short: as §1

[10] = tested on: PPARg:RXRa 90nM:30nM, anti-RXR (NR concentration 90 nM, RXRa partner concentration 30 nM)
In short: as §1

[11] = tested on: PPARg:RXRa DBDmut IVT, anti-RXR (DBD mutation: RXRa K156A/R161A, NR concentration 270 nM, RXRa partner concentration 90 nM)
In short: as §1

[12] = tested on: PPARg:RXRa IVT, anti-PPARg (NR concentration 270 nM, RXRa partner concentration 90 nM)
In short: as §1

[13] = tested on: PPARg DBDmut:RXRa IVT, anti-PPARg (DBD mutation: PPARg1 K132A/R137A, NR concentration 270 nM, RXRa partner concentration 90 nM)
In short: as §1

[14] = tested on: PPARg DBDmut IVT, anti-PPARg (DBD mutation: PPARg1 K132A/R137A, NR concentration 270 nM)
In short: as §1

[15] = tested on: PPARg homodimer (NR concentration 180 nM)
In short: as §1

[16] = tested on: PXR:RXRa (NR concentration 270 nM, RXRa partner concentration 90 nM)
In short: as §1

[17] = tested on: PXR homodimer (NR concentration 270 nM)
In short: as §1

[18] = tested on: RARa:RXR (NR concentration 270 nM, RXRa partner concentration 90 nM)
In short: as §1

[19] = tested on: RARa homodimer (NR concentration 270 nM)
In short: as §1

[20] = tested on: RARb:RXRa (NR concentration 270 nM, RXRa partner concentration 90 nM)
In short: as §1

Sequence	PBM binding z-score [1]	PBM binding z-score [2]	PBM binding z-score [3]	PBM binding z-score [4]	PBM binding z-score [5]	PBM binding z-score [6]	PBM binding z-score [7]	PBM binding z-score [8]	PBM binding z-score [9]	PBM binding z-score [10]	PBM binding z-score [11]	PBM binding z-score [12]	PBM binding z-score [13]	PBM binding z-score [14]	PBM binding z-score [15]	PBM binding z-score [16]	PBM binding z-score [17]	PBM binding z-score [18]	PBM binding z-score [19]	PBM binding z-score [20]
CCCACTGGGGCAAGGTTACCATAACGCACAGCCA	0.184	0.769	-0.0723	0.417	-0.882	2.46	4.81	4.76	1.92	4.56	4.18	5.58	2.71	0.0183	1.07	0.144	-0.536	1.05	0.0116	1.75
GGAACGAGGGCATTCGAGTTGATAGTATGGCGAT	1.62	1.71	-0.324	0.436	-0.544	1.62	1.13	1.22	0.197	0.753	3	2.29	-0.142	-0.408	-0.115	4.11	1.45	0.744	0.0734	1.98
GCGACTGGGGCATCAGCAGGGTACCATAACTTAA	-0.653	-0.542	-0.531	0.192	-0.913	0.58	0.759	0.382	-0.46	-0.166	3.75	2.79	-0.747	-0.946	-0.494	-0.289	-0.457	-0.268	-1.05	0.517
CCGACTGGGGCAAAGATTACCATACTCAGTACGA	-0.494	-0.583	-0.45	-0.138	-1.19	1.89	4.52	5.48	3.98	6.06	4.42	3.1	-0.00287	-0.543	0.462	-0.644	-0.342	-0.848	-0.293	0.284
ACTAGCGGGCCAAGGGTCACTCAAGATTAGTCCG	1.99	2.61	0.192	2.86	-0.58	4.26	7.39	7.39	6.2	8.29	0.353	3.65	-0.682	-0.893	0.892	3.21	-0.327	4.1	0.108	3.38
CCTAGTTGGTCAGGAGGTCACACAGCGGATATGA	4.26	3.54	2.17	3.55	0.887	4.36	3.51	4.15	1.76	3.56	1.92	3.62	0.997	0.401	5.93	4.51	2.55	5.39	3.77	3.81
GCTGCTAGGTCAGGTTGGCCAGCTAACGGGTACG	1.01	0.472	-0.875	0.118	-0.715	1.32	0.322	0.756	-0.322	0.219	2.74	2.24	-0.719	-0.956	0.0382	-0.079	-0.624	0.336	-0.755	3.1
CAAACTAGGTAAAGGTCAAAGTCGGTTTGTGCCA	6.46	6.21	5.75	5.55	2.15	6.23	7.83	7.43	6.03	7.54	6.36	6.65	4.01	1.08	4.48	5.72	2.28	6.09	1.6	4.99
TCTTGTAGATCAGCAGTTTAAGAAAGCTGGCCAA	0.068	-0.0226	-0.271	0.182	-0.0391	0.33	-0.762	1.27	2.68	2.09	1.44	0.0506	0.167	0.0418	-0.0273	0.249	-0.18	0.328	0.193	-0.0976
TCATATAGGCAATACAGGTGAAAGTCGGCATCTA	1.06	0.731	0.422	0.906	-0.3	1.3	0.823	1.91	3.62	2.85	2.91	1.7	0.893	0.339	0.723	0.419	0.292	0.707	0.869	0.192
GCTTACGGTTCAAAGGTTATAGCATGAATAGAAT	4.43	4.34	0.505	4.04	-0.0859	5.44	4.71	5.6	2.92	5.08	-0.685	0.999	0.711	0.999	0.99	4.71	0.601	6.22	0.458	2.33
GCGACTGGGGCATCATCAGGTTACCATAACTTAA	0.261	0.0527	0.169	1.57	-0.509	1.46	1.1	0.894	-0.0999	0.381	4.15	3.3	-0.137	-0.42	0.121	0.266	-0.0234	1.05	-0.63	0.767
CCTAGCAGGCCAGCGTCACTCAAGCATTTCGCTT	-0.634	-0.323	-0.436	-0.45	-0.612	-0.652	-0.466	-1.02	-1.25	-0.939	0.696	-0.171	-1.15	-1.61	-0.299	-0.806	-0.554	-0.721	-0.187	-0.122
GAGACAGGGTCAAGGCCAGAGTACGCGTATTGAT	6.57	3.62	-0.408	3.43	-0.789	5.24	4.71	4.73	1.4	3.22	1.79	2.9	0.251	-0.239	2	3.78	-0.543	4.4	0.471	4.2
GCAGACAGGTGAACCGCAGGTAACTCAGGGTGGC	0.339	0.437	-0.44	0.125	-1.15	1.77	0.554	0.309	-0.52	0.0575	0.713	0.87	-0.564	-0.733	-0.518	0.615	-0.535	1.09	-0.768	0.901
CGCCCAAGGTCAAAGGTCAGTGAAGAGATGACGG	8.13	6.57	3.09	6.44	1.72	7.07	10.1	8.16	7.42	8.6	3.58	5.36	0.645	0.0371	3.28	7.03	1.41	8.49	1.99	6.04
ATATATAGGTTAGCTGGGGTCATTCAGACTAGGC	4.53	6.18	3.51	5.39	2.03	5.2	5.62	5.43	2.62	4.79	6.82	5.96	2.35	1.71	2.62	6.52	3.94	5.27	2.07	3.21
CCTAGTTGGTCAGGAGGTCACACACCGGATATGA	3.73	3.67	2.08	3.3	0.83	4.11	3.41	3.95	1.75	3.27	1.79	3.68	0.499	0.258	3.9	4.41	1.41	4.76	2.91	3.82
TCTGGTAGGTCAACGATGGTCAGCTAATCTGCTA	4.45	3.6	0.986	2.55	0.479	4.35	4.4	4.54	3.78	4.32	5.2	5.77	1.81	0.722	2.39	2.25	0.21	2.78	0.843	4.16
CCCGCTAGGTCAATGGTCAGCTAAAGCAGCTCGC	3.1	2.28	-0.0501	1.61	0.293	3.18	5.11	5.22	3.41	5.01	4.1	3.83	-0.504	-0.484	1.55	1.09	-0.582	1.91	-0.541	3.78
CCTACTGGGCCATAGGTCATTGATTCCAATGCTC	1.76	2.08	1.23	2.39	-0.227	5.16	9.89	8.77	8.56	10.3	3.69	5.78	-0.202	0.625	2	2.1	0.286	2.7	-0.287	2.34
CCTTACCGGTCACGAGGTTATAGCACGACGAGCG	2.69	3.04	2	2	0.699	2.85	2.12	2.07	0.437	1.06	1.09	2.32	0.31	0.533	2.18	1.92	0.733	2.66	1.45	3.73
CGAACTAGGTCAGAAAAGGACAGTGAAGGATGAT	1.84	0.723	-0.125	0.338	-0.514	2.87	4.64	4.06	1.43	3	6.88	7.14	2.3	1.47	1.15	1.17	-0.473	1.08	0.026	3.16
ATATGTAGGTTAGCTGGGATCATTCAGACTAGGC	0.641	0.823	0.0491	0.629	0.181	2.71	3.18	2.72	0.999	1.85	6.87	5.92	1.97	2.29	0.83	1.21	0.543	0.547	0.6	0.723
TAGCCTAGGTTATTGGGCCAGTATAGTACGCATC	-0.0933	0.0825	-0.331	0.173	-0.786	1.61	1.5	1.51	-0.136	0.762	2.14	2.87	-0.637	0.0704	-0.257	0.000197	-0.646	0.299	-1.1	0.689
TAGCCTAGGTCAGATCGGGCCAGTATACGCTATA	1.61	1.09	-0.264	0.666	-0.213	1.7	0.85	0.845	-0.133	0.327	0.415	1.78	0.225	-0.375	0.0641	1.01	-0.518	1.42	-0.937	3.02
ATATGTAGGTTATCGGGTCAGTCAGTTTGCGCAT	2.15	2.12	0.91	1.91	1.49	4.28	6.83	5.81	3.11	5	7.7	7.77	4.15	2.31	2.57	2.53	2.52	2.6	1.19	2.55
ATATGTATGTTACATCCGGGTCATTCAGGCTATG	1.15	1.58	0.696	2.06	0.763	2.94	1.75	1.55	0.754	1.22	3.22	3.46	1.61	1.67	1.16	2.54	1.37	2.59	0.761	1.52
